Compounds with a hit are over-represented: about 3.3% of the library has one in this group of screens.
TPT1 inhibitor = Candida albicans TPT1 enzyme inhibitors, primary screen, biochemical, fluorescence polarization; inhibition, % at 5 µM; 0.81% of 300,000 active; recombinant caTPT1, FP RNA substrate dephosphorylation; AID 1962, 2009;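 active = inhibition above the mean of all tested compounds plus 3 SD, set per screening campaign, cut at about 24% in these data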;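 note: plate controls were DMSO alone for no effect and ferristatin control at 100 nM for full effect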
PHOSPHO1 block = PubChem AID 1565. Phosphoethanolamine/phosphocholine phosphatase (Homo sapiens), Q8TCT1. recombinant PHOSPHO1, absorbance phosphatase assay. inhibition, % at 13.3 µM. 1.1% of 290,000 active; in the data active = inhibition above about 60%
Target sequence (Q8TCT1 whole entry, looked up): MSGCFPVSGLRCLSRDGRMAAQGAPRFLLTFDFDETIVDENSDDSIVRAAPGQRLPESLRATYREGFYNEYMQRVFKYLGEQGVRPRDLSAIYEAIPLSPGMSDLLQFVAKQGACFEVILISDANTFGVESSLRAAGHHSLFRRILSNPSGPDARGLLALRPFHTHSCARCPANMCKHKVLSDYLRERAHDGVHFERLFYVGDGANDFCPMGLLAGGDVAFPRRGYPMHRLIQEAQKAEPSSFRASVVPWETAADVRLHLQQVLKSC
HNF4A DNA FP = change in binding of human HNF4A to DNA, primary screen, biochemical, fluorescence polarization, FITC-DNA | Hepatocyte nuclear factor 4-alpha (Homo sapiens), P41235 | 1 h | activity change, % at 10 µM | 0.3% of 360,000 active | AID 1224865, 2016; in the data active = activity change above about 30%, passing the limit was not always enough
Rpn11 block = Rpn11 (PSMD14) deubiquitinase inhibitors, primary screen, biochemical, fluorescence polarization, uHTS; 26S proteasome non-ATPase regulatory subunit 14 (Homo sapiens), O00487; 0.59% of 360,000 active; inhibition, % at 20 µM; human 26S proteasome, Ub4-pepOG fluorescence polarization; 20S core pre-blocked with epoxomicin; AID 588493, 2011;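 active = inhibition at 20 µM, scaled to each plate's controls, above about 33%, limit read from the data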
Target sequence (O00487 whole entry, looked up): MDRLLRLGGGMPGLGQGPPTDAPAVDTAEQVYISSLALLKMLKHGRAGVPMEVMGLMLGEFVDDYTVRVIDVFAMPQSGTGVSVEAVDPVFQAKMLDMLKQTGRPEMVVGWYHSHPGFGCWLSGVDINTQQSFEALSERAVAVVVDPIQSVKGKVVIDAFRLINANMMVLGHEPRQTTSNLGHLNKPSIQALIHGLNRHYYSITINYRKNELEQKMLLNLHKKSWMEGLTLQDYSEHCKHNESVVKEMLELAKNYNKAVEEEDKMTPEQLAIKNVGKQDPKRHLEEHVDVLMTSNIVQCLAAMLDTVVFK
CendR NRP1 mod = modulators of CendR peptide binding to NRP-1, primary screen, biochemical, fluorescence polarization, uHTS; Neuropilin-1 (Homo sapiens), O14786; FAM-RPARPAR peptide binding to NRP-1; inhibition, % at 25 µM; 0.85% of 360,000 active; AID 602438, 2012;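 active = inhibition or corrected inhibition above about 18%, plus a signal ratio from 0.5 to 1.5, limit read from the data, passing the limit was not always enough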
CTSL1 counter = Fasciola hepatica cathepsin L1 inhibitors, primary screen, counter-screen for PFM18AAP inhibitor project, biochemical, QFRET, fluorogenic peptide substrate. recombinant F. hepatica cathepsin L1, Z-Leu-Arg-MCA fluorescence. inhibition, % at 5.96 µM. 0.49% of 300,000 active. AID 1906, 2009;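 active = inhibition above the mean of all tested compounds plus 3 SD, set per screening campaign, cut at about 17% in these data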;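 note: 0% = plate median of test compound wells and 100% = 1 µM Z-Phe-Ala-diazomethylketone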
Rpn11 inh conf = Rpn11 (PSMD14) deubiquitinase inhibitors, confirmation, biochemical, fluorescence polarization, single concentration; inhibition, % at 20 µM; AID 602318, 2012; purified human 26S proteasome, Ub4-pepOG fluorescence polarization; proteasome pretreated with epoxomicin; 29% of 1,900 active; shares compounds with Rpn11 block
MMP-2 counter = MMP-2 enzyme inhibition, confirmation, counter-screen for RPN11 inhibitor project, biochemical, fluorescence, single concentration; 4% of 1,900 active; recombinant MMP-2, FRET peptide cleavage fluorescence; AID 602330, 2012; shares compounds with Rpn11 block; inhibition, % at 20 µM;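 note: human MMP-2 activated beforehand with APMA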
Thrombin FP = bovine thrombin protease inhibition, confirmation, counter-screen for Rpn11 inhibitor project, biochemical, fluorescence polarization, single concentration | shares compounds with Rpn11 block | bovine thrombin cleavage of Ub4-pepOG | inhibition, % at 20 µM | 13% of 1,900 active | AID 602333, 2012;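 active = mean inhibition at least 40% at 20 µM, or signal 3 deviations below plate average, so some actives read negative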;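 note: plate controls were thrombin with DMSO for no effect and buffer wells lacking thrombin for full effect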
Active calls of the source: *. Cut-off read from the data, not from the text of the source, unless noted: active = inhibition above about 40%; inactive = the rest.

For COc1ccc(NC(=O)c2cc(OC)c(OC)cc2OC)c(S(=O)(=O)N2CCOCC2)c1 the results were TPT1 inhibitor -1, PHOSPHO1 block -5, HNF4A DNA FP -21, Rpn11 block 161*, CendR NRP1 mod 17, CTSL1 counter 0, Rpn11 inh conf -2, MMP-2 counter 6 and Thrombin FP -3.
`O=C(C[C@@H]1C/C=C\CCC(=O)O[C@H](c2ccccc2)CNC1=O)N[C@H](CO)Cc1ccccc1` gave HNF4A DNA FP 2, Rpn11 block 3 and CendR NRP1 mod -4.
COc1cc(OC)nc(NC(=O)NS(=O)(=O)c2ccc(F)cc2)n1 was read as TPT1 inhibitor 2, PHOSPHO1 block 24, HNF4A DNA FP 7, Rpn11 block -3, CendR NRP1 mod 1 and CTSL1 counter -1.
For COc1ccc2oc(=O)c(C(=O)Nc3ccccc3O)cc2c1 the results were TPT1 inhibitor 2, PHOSPHO1 block 8, HNF4A DNA FP 4, Rpn11 block 2, CendR NRP1 mod -3 and CTSL1 counter 1.
CCOC(=O)C1CCCN(Cc2nc3ccc([N+](=O)[O-])cc3c(=O)n2-c2ccc(OC)cc2OC)C1 (centres undefined) was read as TPT1 inhibitor 0, PHOSPHO1 block 1, HNF4A DNA FP 37*, Rpn11 block 109*, CendR NRP1 mod -6, CTSL1 counter 1, Rpn11 inh conf 0, MMP-2 counter -25 and Thrombin FP -15.
CCCCOC(=O)Nc1nnc(CCOCC)s1 was read as TPT1 inhibitor 0, PHOSPHO1 block 2, HNF4A DNA FP 4, Rpn11 block 34*, CendR NRP1 mod 2, CTSL1 counter 3, Rpn11 inh conf -1, MMP-2 counter -15 and Thrombin FP -3.
Screening O=C(CN1CCCCC1)Nc1cccc(Oc2ccccc2)c1 returned TPT1 inhibitor -1, PHOSPHO1 block 4, HNF4A DNA FP 3, Rpn11 block 13, CendR NRP1 mod -6 and CTSL1 counter 0.
Screening COc1ccc(-c2c3c([nH]c(=S)c2C#N)CCC3)cc1 returned PHOSPHO1 block 55, HNF4A DNA FP 3, Rpn11 block 10 and CendR NRP1 mod 3.
Cc1ccccc1OCC(=O)N1N=C(C(F)(F)F)CC1(O)C(C)(C)C (centres undefined) was read as TPT1 inhibitor -1, PHOSPHO1 block 1, HNF4A DNA FP 5, Rpn11 block 152*, CendR NRP1 mod 0, CTSL1 counter 2, Rpn11 inh conf -1, MMP-2 counter -12 and Thrombin FP -7.
Screening O=C(Nc1ccnc(=O)[nH]1)c1sc2ccccc2c1Cl returned TPT1 inhibitor 0, PHOSPHO1 block 25, HNF4A DNA FP 0, Rpn11 block 41*, CendR NRP1 mod -7, CTSL1 counter 3, Rpn11 inh conf 3, MMP-2 counter 16 and Thrombin FP -8.
CCCN1CCC(=O)N([C@H](CN=[N+]=[N-])Cc2ccccc2)CC1 was read as TPT1 inhibitor 2, PHOSPHO1 block -2, HNF4A DNA FP 4, Rpn11 block -2, CendR NRP1 mod 12 and CTSL1 counter 7.
CCS(=O)(=O)N1N=C(c2ccc(NS(C)(=O)=O)cc2)CC1c1ccccc1 (centres undefined) was read as TPT1 inhibitor 7, PHOSPHO1 block -2, HNF4A DNA FP 86*, Rpn11 block 82*, CendR NRP1 mod -208, CTSL1 counter 0, Rpn11 inh conf 153*, MMP-2 counter -20 and Thrombin FP 139*.
For CCCCNC(=S)N1CCN(Cc2ccc3c(c2)OCO3)CC1 the results were TPT1 inhibitor -5, PHOSPHO1 block -44, HNF4A DNA FP -2, Rpn11 block -4, CendR NRP1 mod -6 and CTSL1 counter 3.
Screening O=C(O)CCCC(=O)Nc1c(F)c(F)c(F)c(F)c1F returned TPT1 inhibitor -5, PHOSPHO1 block 0, HNF4A DNA FP -2, Rpn11 block 1, CendR NRP1 mod 11 and CTSL1 counter 3.
Screening Oc1ccc(CNc2ccccc2)c2cccnc12 returned TPT1 inhibitor -2, PHOSPHO1 block 51, HNF4A DNA FP 5, Rpn11 block 22, CendR NRP1 mod -7 and CTSL1 counter 1.
`O=C(Nc1ccc2c(c1)OCCO2)C1CCN(C(=O)c2ccc(Br)cc2)CC1` gave TPT1 inhibitor 1, PHOSPHO1 block -20, HNF4A DNA FP 0, Rpn11 block -1, CendR NRP1 mod -15 and CTSL1 counter 4.
Cc1cc(C(=O)O)ccc1N/C=C1\CCCC(C)C1=O (centres undefined) was read as TPT1 inhibitor 0, PHOSPHO1 block -6, HNF4A DNA FP 1, Rpn11 block -2, CendR NRP1 mod 4 and CTSL1 counter -1.
Screening C=CCNC(=O)/C(C#N)=C/c1c(N(Cc2ccccc2)Cc2ccccc2)nc2ccccn2c1=O returned TPT1 inhibitor 0, PHOSPHO1 block -4, HNF4A DNA FP 0, Rpn11 block 46*, CendR NRP1 mod -12, CTSL1 counter 3, Rpn11 inh conf 19, MMP-2 counter 21 and Thrombin FP 12.
For Nc1ccc(-c2nc3ccccc3o2)cc1 the results were TPT1 inhibitor 12, PHOSPHO1 block 37, HNF4A DNA FP 4, Rpn11 block 41*, CendR NRP1 mod -54, CTSL1 counter 1, Rpn11 inh conf 18, MMP-2 counter 7 and Thrombin FP 2.
`CCOC(=O)c1sc(N2C(=O)C(O)=C(C(=O)c3ccco3)C2c2cccc(Cl)c2)nc1C` (centres undefined) gave TPT1 inhibitor 8, PHOSPHO1 block 15, HNF4A DNA FP 4, Rpn11 block 55*, CendR NRP1 mod -29, CTSL1 counter 4, Rpn11 inh conf 15, MMP-2 counter 39 and Thrombin FP 5.
COc1cc(C)c2c(c1C=O)Oc1c(c(C)c(O)c3c1C(O)OC3=O)OC2=O (centres undefined) was read as TPT1 inhibitor 4, PHOSPHO1 block 32, HNF4A DNA FP -47, Rpn11 block 41*, CendR NRP1 mod -88, CTSL1 counter -2, Rpn11 inh conf 25, MMP-2 counter 21 and Thrombin FP 14.

Source: PubChem
